Measurements taken from PubChem BioAssay AID687030 (Broad Institute, 2013).
In all, about 1,400 compounds went through this assay and about 10 (0.7%) were called active. The rule behind the calls is not given here. These entries were drawn from the full list. Measured potencies and affinities stand elsewhere.

Experiment: viability loss in BHK-21 cells – cell-based, plate reader, cherry-pick samples, cytotoxicity control, dose response (AID 687030);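 note: cells were exposed to compound for three days before reading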
Details: series mostly up to 19.5 µM

| Compound | outcome |
| --- | --- |
| Cc1ccc(N(C)C(=O)N2CCN(S(=O)(=O)c3ccc(C)cc3)CC2)cc1 | inactive |
| CCOC(=O)c1[nH]c2ccccc2c1NC(=O)c1ccc2c(c1)OCO2 | inactive |
| Cc1cccc(N(C(=O)Cn2nnc3ccccc32)C(C(=O)NC(C)(C)C)c2ccsc2)c1 (centres undefined) | inactive |
| O=C(CNC(=O)N1CC(=O)Nc2ccccc21)NCc1ccc(F)cc1 | inactive |
| Cc1noc(C)c1S(=O)(=O)N(C)C[C@H]1OCCCC[C@@H](C)Oc2ccc(NC(=O)Nc3ccc4c(c3)OCO4)cc2C(=O)N([C@@H](C)CO)C[C@H]1C | inactive |
| CCOC(=O)c1[nH]c(C)c(C(=O)OCC(=O)N2CC(=O)Nc3ccccc32)c1C | inactive |
| CC1CCCCN1CCCNC(=O)c1ccc2nc(N3CCCCC3)sc2c1 (centres undefined) | inactive |
| CCOC(=O)c1sc(NC(=O)c2ccncc2)c(C#N)c1C | inactive |
| CC(C)C(=O)Nc1nnc(S(=O)(=O)N2CCc3ccccc32)s1 | inactive |
| Fc1ccc(CCN2CCN=C2Nc2ccccc2)cc1 | inactive |
| CCC(C)[C@H]1COCCS(=O)(=O)N1Cc1ccc(Br)cc1 (some centres undefined) | inactive |
| O=C(N[C@@H]1C=C[C@H](CC(=O)N2CCc3ccccc3C2)O[C@@H]1CO)C1CCC1 | inactive |
| COc1cc2cc(CCCOC(=O)CCC(=O)O)oc(=O)c2cc1OC | inactive |
| CC1Cc2ccccc2N1S(=O)(=O)c1cnc(Cl)c(Br)c1 (centres undefined) | inactive |
| O=C(O)c1cccc(-c2csc(C(O)c3ccc(F)c(F)c3)n2)c1 (centres undefined) | inactive |
| O=C(O)c1ccccc1C(=O)NCc1c(Cl)cccc1Sc1ccc(Cl)cc1 | inactive |
| COc1ccc(CCN2CC(C(=O)NCCc3cn[nH]c3)CCC2=O)cc1 (centres undefined) | inactive |
| CNC(=O)C[C@H]1CC[C@@H]2[C@H](COc3ccc(NC(=O)c4ccc(F)c(F)c4)cc3C(=O)N2C)O1 | inactive |
| COc1cc2c(cc1OC)CN(C(=O)CCOc1ccccc1C)CC2 | inactive |
| N#Cc1cccnc1N1CCN(C(=O)c2ccccc2)CC1 | inactive |
| O=C(NCC[C@H]1CC[C@H](NS(=O)(=O)c2ccc(Oc3ccccc3)cc2)[C@@H](CO)O1)C1CC1 | inactive |
| CCCCCc1c(-c2ccccc2OC)ncn1CCc1ccccc1OC | inactive |
| O=C(Nc1cccc(S(=O)(=O)N2CCCCCC2)c1)c1ccc2ccccc2n1 | inactive |
| Cc1ccc(C(=O)O/N=C(\N)c2ccccn2)cc1 | inactive |
| CCc1nc2ccc(C(=O)N(CC)CCN(C)C)cn2c1N(C)C(=O)c1cccc(OC)c1 | inactive |
| C[C@@H]1CN([C@@H](C)CO)C(=O)c2cc(NS(=O)(=O)c3ccc(Cl)cc3)ccc2O[C@@H](C)CCCCO[C@H]1CN(C)CC1CC1 | inactive |
| O=C(c1cc(C2CC2)on1)N1CCCC(N2CCN(c3cccc(C(F)(F)F)c3)CC2)C1 (centres undefined) | inactive |

| Compound | outcome |
| --- | --- |
| O=C(c1ccncc1)N1CCCC(N2CCN(c3cccc(C(F)(F)F)c3)CC2)C1 (centres undefined) | inactive |
| O=S(=O)(NCc1c(Cl)cccc1Oc1ccccc1)c1ccccc1 | inactive |
| CCOc1ccc(C(=O)NCC(=O)N2CCCCCCC2)cc1 | inactive |
| O=C(O)C[C@H]1C=C[C@@H](NC(=O)CCN2CCCCC2)[C@@H](CO)O1 | inactive |
| CC1CCOC(c2coc3ccccc3c2=O)O1 (centres undefined) | inactive |
| COc1ccc(Br)cc1[C@H]1[C@H]2C=CC[C@@H](C)[C@@H]2C(=O)N1Cc1ccccc1 | inactive |
| O=C(Nc1cccc(-n2cnnn2)c1)C1CCCN(C(=O)Cc2cccc(Cl)c2)C1 (centres undefined) | inactive |
| CC(C)CN(C(=O)c1cc(Cl)nc2ccccc12)c1c(N)n(Cc2ccccc2)c(=O)[nH]c1=O | inactive |
| O=C(O)[C@H]1[C@H](CO)[C@H]2Cn3c(ccc(/C=C/c4ccccc4)c3=O)[C@H]2N1C(=O)c1cnccn1 | inactive |
| CN(CC(=O)Nc1ccc(F)cc1)C(=O)COC(=O)c1nc(Cl)ccc1Cl | inactive |
| CC(C)(C)OC(=O)CNC(=O)c1[nH]cnc1C(=O)N[C@@H](Cc1ccccc1)C(=O)OC(C)(C)C | inactive |
| CCOc1ncccc1C(=O)NNC(=O)c1cccc(S(=O)(=O)Nc2ccccc2OC)c1 | inactive |
| COc1cccc(N2CCN(C(=O)c3cccc(NC4=NC5CS(=O)(=O)CC5S4)c3)CC2)c1 (centres undefined) | inactive |
| CC(=O)Nc1cccc2ncccc12 | inactive |
| COc1cc(NC(C)=O)c2ncccc2c1Br | inactive |
| OC(COC(c1ccc(F)cc1)c1ccc(F)cc1)CN1CCCC1 (centres undefined) | inactive |
| Cc1ccc(C(=O)Nc2ccc(CN3CCCCC3)cc2)c(C)c1 | inactive |
| CN1CCC2CC1c1cc(-c3ccc(C(F)(F)F)cc3)ccc12 (centres undefined) | inactive |
| O=C(C[C@@H]1CC[C@H]2[C@@H](COC[C@@H](O)CN2Cc2cccc(Cl)c2)O1)N1CCOCC1 | inactive |
| O=C(C[C@H]1CC[C@H]2[C@@H](COC[C@@H](O)CN2Cc2cccc(C(F)(F)F)c2)O1)NCc1ccc(F)cc1 | inactive |
| C[C@@H]1CCCCO[C@H](CN(C)S(=O)(=O)c2ccccc2)[C@@H](C)CN([C@@H](C)CO)C(=O)c2cc(NC(=O)CCCN(C)C)ccc2O1 | inactive |
| COc1ccc(S(=O)(=O)N(C)C[C@@H]2Oc3ccc(NS(=O)(=O)c4ccccc4)cc3C(=O)N([C@H](C)CO)C[C@H]2C)cc1 | inactive |
| CCNC(=O)C[C@H]1CC[C@H]2[C@@H](COC[C@H](O)CN2Cc2ccc(Cl)c(Cl)c2)O1 | inactive |
| CCNC(=O)C[C@H]1CC[C@H]2[C@@H](COC[C@@H](O)CN2Cc2ccc(Cl)c(Cl)c2)O1 | inactive |
| CCC1CN(S(=O)(=O)c2ccc3c(c2)NC(=O)CC(=O)N3)c2cc(Cl)ccc2O1 (centres undefined) | inactive |
| Cc1cc(OCC(=O)NC(Cc2c[nH]c3ccc(O)cc23)C(=O)O)c2c(C)c(C)c(=O)oc2c1 (centres undefined) | inactive |
| COc1cccc(CNC(=O)[C@@H]2CCCN2C(=O)[C@H]2CCCCN2C(=O)c2ccc(Cl)cc2)c1 | inactive |
